High-throughput results deposited in PubChem BioAssay by National Center for Advancing Translational Sciences (NCATS).
ClpP mod – qHTS Assay for Activators of ClpP; AID 651965, 2013; Potency, µM (series often up to 57.5 µM); purified B. subtilis ClpP, FRET peptide cleavage, 20 min; 340,000 tested, 1.9% active; active = well fitted falling curve with a large enough effect; inconclusive = small, poorly fitted or top-dose-only effect; inactive = no such curve, though single readings can be large or run the other way; note: the source files actives as falling curves though it sought activators and does not explain the sign; nearly all actives have a fitted effect of over 65% in size
Target sequence (P80244 whole entry, looked up): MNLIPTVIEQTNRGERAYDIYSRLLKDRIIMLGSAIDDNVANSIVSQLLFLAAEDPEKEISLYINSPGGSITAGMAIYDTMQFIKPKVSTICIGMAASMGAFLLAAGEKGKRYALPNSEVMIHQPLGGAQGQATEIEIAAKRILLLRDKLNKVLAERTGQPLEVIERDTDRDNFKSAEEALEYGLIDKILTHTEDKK
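Buffer: 100 mM Tris/HCl pH8, 100 mM KCl, 0.05% low protease BSA, 2.5% glycerol, 0.01% Tween-20. ClpP 10 microg/mL final; 20 min RT; delta FRET normalized to ADEP and DMSO controls.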
D3 ag – qHTS of D3 Dopamine Receptor Agonist: qHTS | D3R DiscoveRx beta-arrestin cells, luminescence, 90 min | max activation, % | 410,000 tested, 0.58% active | AID 652048, 2013; in the data active = max activation above about 30%
Target sequence (P35462 whole entry, looked up): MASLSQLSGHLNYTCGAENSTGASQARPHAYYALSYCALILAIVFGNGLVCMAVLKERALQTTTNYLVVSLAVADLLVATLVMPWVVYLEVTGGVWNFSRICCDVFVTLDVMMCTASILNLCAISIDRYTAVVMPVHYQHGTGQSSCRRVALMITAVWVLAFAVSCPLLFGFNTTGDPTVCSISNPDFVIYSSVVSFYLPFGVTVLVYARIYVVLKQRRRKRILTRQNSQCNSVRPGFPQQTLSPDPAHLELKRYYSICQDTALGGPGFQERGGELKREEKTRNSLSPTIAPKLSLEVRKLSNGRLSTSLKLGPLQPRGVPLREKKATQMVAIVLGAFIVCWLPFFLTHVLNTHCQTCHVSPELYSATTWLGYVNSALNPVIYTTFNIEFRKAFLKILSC
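Agonist mode: compounds and dopamine controls were applied to plated cells for 90 min at 37 degrees C after an overnight attachment at 1500 cells/well. Luminescent read-out followed 30 - 60 minutes at room temperature with DiscoveRx detection reagent.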
GLP1R inv ag – qHTS of GLP-1 Receptor Inverse Agonists (Inhibition Mode); Glucagon-like peptide 1 receptor (Homo sapiens), P43220; HEK293 GLP-1R CRE-luciferase, luminescence, 24 h; GLP-1R form is constitutively active; Potency, µM (titrated, usually from 38.3 µM), actives largely listed as inhibitors; 410,000 tested, 1.6% active; AID 624417, 2012; note: nearly all actives have a fitted effect of over 55% in size
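HEK293 cells stably co-expressing constitutively active GLP-1R and a cAMP-responsive luciferase reporter were seeded in DMEM with 10% Nu serum, given compounds after 12 h, and incubated 24 h at 37 deg C. Luminescence was then read.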
DRD3 antagonist – qHTS of D3 Dopamine Receptor Antagonist: qHTS | max response, negative = inhibition, % | 360,000 tested, 2.5% active | D3R cells, DiscoveRx beta-arrestin luminescence, antagonist mode; hits give low values; in the data active = max response below about -50%; inconclusive = no clear call, values can overlap the other calls
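Cells expressing the human receptor were seeded at 1500 cells/well, incubated overnight at 37 degrees C in 5% CO2, then exposed to library compounds with dopamine controls for 90 minutes at 37 degrees C before luminescent detection.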
GLP1R ag – qHTS of GLP-1 Receptor Agonists. 380,000 tested, 0.007% active. AID 624172, 2012. Potency, µM (series often up to 45.6 µM), usual class: activators. HEK293 GLP-1R CRE-luciferase, luminescence, 4-6 h; cells express a hypersensitive GLP-1R form. Glucagon-like peptide 1 receptor (Homo sapiens), P43220
HEK293 tox – qHTS of GLP-1 Receptor Inverse Agonists: Cytotox Screen. HEK293 cAMP-luciferase reporter cells, luminescence, 24 h. Potency, µM (highest dose often 38.3 µM), actives largely listed as inhibitors. 410,000 tested, 0.13% active;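 note: loss of luciferase light is scored as toxicity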
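To flag toxic compounds, the library was rerun on cells for 24 hr at 37 deg C and 5% CO2. Viability-linked luminescence was captured 12 min after adding luciferase detection reagent.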
Large screens that a line does not name were inactive; ! = a repeat was not active. A selection: hits, their analogues and other compounds. The true share with any hit is near 5.7%. Unless noted, calls come from the whole dose curve; as a rule, active = well fitted curve in the direction sought with a large enough effect; inconclusive = small, poorly fitted or top-dose-only effect, or another doubt; inactive = no such curve, though single readings can be large; an effect the other way counts as inactive or inconclusive.

OCCC1CN(Cc2ccccc2O)CCN1CCCc1ccccc1 (stereo unspecified)	GLP1R inv ag inconclusive, DRD3 antagonist -75
O=[N+]([O-])CC(c1ccc(F)cc1)c1c[nH]c2ccccc12 (stereo unspecified)	GLP1R inv ag 7.1µM
CCOC(=O)N1CCN(C(=O)c2ccc3nc4ccc(Cl)cc4c(=O)n3c2)CC1	ClpP mod 14µM
CCOC(=O)CNC(=O)CSc1cn(CC(=O)N2CCCCCC2)c2ccccc12	none (no result: DRD3 antagonist, GLP1R ag)
CCOC(=O)C1CCCN(Cc2cn3c(-c4ccc(Br)cc4)nnc3s2)C1 (stereo unspecified)	none (no result: DRD3 antagonist)
COc1ccc(OC)c(CN2CCN(c3ccccc3OC)CC2)c1	DRD3 antagonist -91.9
O=C1N/C(=N/N=C/c2ccccc2O)SC1Cc1ccc(F)cc1 (stereo unspecified)	GLP1R inv ag inconclusive, DRD3 antagonist -56, HEK293 tox inconclusive (no result: ClpP mod)
CCn1cc(CN2CCN(Cc3ccccc3)C(CCO)C2)c2ccccc21 (stereo unspecified)	GLP1R inv ag 10µM (no result: ClpP mod)
CC1=C(NCCc2ccccc2)CCC1=O	none
CN(C)CCNC(=O)c1cc2sc3ccccc3c2s1	GLP1R inv ag 3.2µM, HEK293 tox inconclusive (no result: ClpP mod)
Nc1ncnc2c1c(-c1ccc(Oc3ccccc3)cc1)cn2C1CCCC1	ClpP mod 28µM, GLP1R inv ag inconclusive, HEK293 tox inconclusive
O=C(Nc1ccccc1)N1CCC(n2c(=O)[nH]c3ccccc32)CC1	none
CCCCCOC(=O)c1c(N)n(CCOC)c2nc3ccccc3nc12	none
CC(C)C[C@H]1CNC(=S)N1C[C@H]1CCCN1C[C@H](Cc1ccccc1)N1C[C@H](Cc2ccc(O)cc2)N(CC2CCCCCC2)C1=S	GLP1R inv ag inconclusive
O=[N+]([O-])c1cccc(Cl)c1NCCNS(=O)(=O)c1ccccc1	DRD3 antagonist -56
CCOc1cc2[nH]c(=O)n(CCCCC(=O)NCc3ccco3)c(=O)c2cc1OCC	ClpP mod 35µM
CC(C)C[C@H]1CN([C@@H](Cc2ccccc2)CN2CCC[C@H]2CN2C(=O)C(=O)NC[C@@H]2Cc2ccccc2)C(=O)C(=O)N1CCc1ccccc1	none
Cc1onc(-c2ccccc2)c1C(=O)NC(=S)NNC(=O)c1ccccc1O	GLP1R inv ag 2.82µM, HEK293 tox inconclusive
COC(=O)C1=C(C)N=C2SC(C#N)=C(N)N2C1c1ccc(OCc2ccccc2)cc1 (stereo unspecified)	GLP1R inv ag 5µM
CCc1ccccc1NC(=O)CSc1nc2c(c(=O)[nH]1)CN(Cc1ccccc1OC)CC2	none (no result: DRD3 antagonist, GLP1R ag)
Cc1ccc(-c2ocnc2C(=O)Nc2nc(C)cs2)cc1	ClpP mod inconclusive
CCN(CC)CCOC(=O)c1c(C)oc2ccc(O)cc12	DRD3 antagonist -72
O=C(Nc1cccc(-n2cccn2)c1)C1CCCN(Cc2cc3ccccc3[nH]2)C1 (stereo unspecified)	GLP1R inv ag inconclusive
COc1cccc(OC(=O)c2ccccc2)c1OC(=O)c1ccccc1	none
O=C(NC1CCCCC1)N1CCC(n2c(=O)[nH]c3ccccc32)CC1	none
COc1ccccc1Nc1ncnc2scc(-c3ccc(F)cc3)c12	ClpP mod 28µM (no result: DRD3 antagonist, GLP1R ag)
CCN(CC)C(=O)Oc1ccc(Br)cc1C(=O)Nc1ccc(F)cc1F	ClpP mod 32µM, GLP1R inv ag inconclusive
CN(C)c1ccc(CNC(=O)C2(C)Cc3c(-c4cccc(C(F)(F)F)c4)ccnc3O2)cc1 (stereo unspecified)	GLP1R inv ag inconclusive, DRD3 antagonist -84, HEK293 tox inconclusive
COc1ccc2[nH]c3c(c2c1)CCN1C(=O)C(CC(=O)NCCC2=CCCCC2)C[C@H](C(=O)N(C(C)C)C(C)C)[C@@]31C (stereo partly specified)	D3 ag 30, GLP1R inv ag 10µM, HEK293 tox inconclusive
O=C(NCCc1ccc(Cl)cc1)C1CCC(CNc2nc(=S)[nH]c3ccccc23)CC1 (stereo unspecified)	ClpP mod inconclusive
CCc1ccc(-c2nc3ccc(Br)cc3c(C(=O)O)c2C)s1	ClpP mod 25.1µM!, GLP1R inv ag inconclusive
COc1cc2cc(CNc3ccc(C)cc3)c(=O)n(CC(=O)Nc3ccc(C(C)C)cc3)c2cc1OC	none (no result: DRD3 antagonist)
CCSc1cc(N2CC(C)OC(C)C2)nc(-c2ccccc2Cl)n1 (stereo unspecified)	GLP1R inv ag 10µM
COc1ccccc1CNC(=O)c1cccc(NC(=O)N2CCSc3ncccc32)c1	ClpP mod inconclusive (no result: DRD3 antagonist, GLP1R ag)
Cc1cc(C(C)(C)C)ccc1OCCOCCN1CCCC1	GLP1R inv ag 12.6µM
C[C@@H]1CC=C[C@H]2[C@H]1C(=O)N(Cc1ccccc1)[C@H]2c1ccc(-c2ccoc2)cc1F	GLP1R inv ag inconclusive, DRD3 antagonist -62.5
Cc1ccc(CNC(=O)c2c[nH]c3ccc(S(=O)(=O)N4CCOCC4)cc3c2=O)cc1	ClpP mod 28µM (no result: DRD3 antagonist)
CC(=O)NC(Cc1ccc(I)cc1)C(=O)NCC(N)C(=O)c1ccccc1 (stereo unspecified)	none (no result: D3 ag, GLP1R inv ag, DRD3 antagonist, GLP1R ag, HEK293 tox)
O=Cc1cccc(OCc2cn(CC(=O)c3ccc(O)cc3)nn2)c1	DRD3 antagonist -53
Cc1c(-c2ccccc2)[n+](=O)c(-c2ccco2)c(C)n1[O-]	ClpP mod 28.2µM
COc1ccc(OC)c(-c2noc(CSc3nnc(Cc4ccccc4)n3-c3cccc(C)c3)n2)c1	none (no result: DRD3 antagonist, GLP1R ag)
CCN(CC)S(=O)(=O)c1ccc2oc(C(=O)N3CCc4ccccc4C3)c(C)c2c1	GLP1R inv ag inconclusive
CCOC(=O)c1cc2c(=O)n3ccccc3nc2n(CC2CCCO2)c1=NC(=O)c1ccccc1C (stereo unspecified)	none (no result: DRD3 antagonist, GLP1R ag)
CCCn1cnc2cc(NCc3cccc(OC)c3)ccc21	ClpP mod 28µM
O=S1(=O)CCO[C@H]2CCCC[C@@H]2N1Cc1cccc(F)c1	none (no result: D3 ag, GLP1R inv ag, DRD3 antagonist, GLP1R ag, HEK293 tox)
CCOc1ccc(S(=O)(=O)N2CC(=O)Nc3ccccc32)cc1	ClpP mod 31.6µM
CC[C@H]1OC(=O)C[C@@H](O)[C@H](C)[C@@H](O[C@@H]2O[C@H](C)[C@@H](O)[C@H](N(C)C)[C@H]2O)[C@@H](CCN2C[C@H](C)C[C@H](C)C2)C[C@@H](C)C(=O)/C=C/C(C)=C/[C@@H]1CO[C@@H]1O[C@H](C)[C@@H](O)[C@@H](OC)[C@H]1OC	none (no result: ClpP mod, GLP1R inv ag, DRD3 antagonist, GLP1R ag, HEK293 tox)
Cc1c([N+](=O)[O-])cnc2ccccc12	none (no result: D3 ag, GLP1R inv ag, DRD3 antagonist, GLP1R ag, HEK293 tox)
